For 91 molecules, inhibition results are on record in PubChem BioAssay AID1645857 (Buhrlage Lab, Dana-Farber Cancer Institute and Novartis …, 2021).

Out of some 47,000 compounds screened, about 1,400 (3%) were called active. Only a selection was taken, and actives are over-represented in it overall. Unmarked numbers belong to inactive results. Cut-off read from the data, not from the text of the source: active = inhibition above about 30%; inactive = the rest.

The target in this assay is Ubiquitin carboxyl-terminal hydrolase 28 (Homo sapiens) (UniProt Q96RU2). Briefly: inhibitors of human USP28 deubiquitinase (AID 1645857). To be noted: purified USP28, Ub-rhodamine cleavage fluorescence, 30 min; at 25 µM; hits give high values.
Sequence of Ubiquitin carboxyl-terminal hydrolase 28 (Homo sapiens) (Q96RU2 whole entry, looked up): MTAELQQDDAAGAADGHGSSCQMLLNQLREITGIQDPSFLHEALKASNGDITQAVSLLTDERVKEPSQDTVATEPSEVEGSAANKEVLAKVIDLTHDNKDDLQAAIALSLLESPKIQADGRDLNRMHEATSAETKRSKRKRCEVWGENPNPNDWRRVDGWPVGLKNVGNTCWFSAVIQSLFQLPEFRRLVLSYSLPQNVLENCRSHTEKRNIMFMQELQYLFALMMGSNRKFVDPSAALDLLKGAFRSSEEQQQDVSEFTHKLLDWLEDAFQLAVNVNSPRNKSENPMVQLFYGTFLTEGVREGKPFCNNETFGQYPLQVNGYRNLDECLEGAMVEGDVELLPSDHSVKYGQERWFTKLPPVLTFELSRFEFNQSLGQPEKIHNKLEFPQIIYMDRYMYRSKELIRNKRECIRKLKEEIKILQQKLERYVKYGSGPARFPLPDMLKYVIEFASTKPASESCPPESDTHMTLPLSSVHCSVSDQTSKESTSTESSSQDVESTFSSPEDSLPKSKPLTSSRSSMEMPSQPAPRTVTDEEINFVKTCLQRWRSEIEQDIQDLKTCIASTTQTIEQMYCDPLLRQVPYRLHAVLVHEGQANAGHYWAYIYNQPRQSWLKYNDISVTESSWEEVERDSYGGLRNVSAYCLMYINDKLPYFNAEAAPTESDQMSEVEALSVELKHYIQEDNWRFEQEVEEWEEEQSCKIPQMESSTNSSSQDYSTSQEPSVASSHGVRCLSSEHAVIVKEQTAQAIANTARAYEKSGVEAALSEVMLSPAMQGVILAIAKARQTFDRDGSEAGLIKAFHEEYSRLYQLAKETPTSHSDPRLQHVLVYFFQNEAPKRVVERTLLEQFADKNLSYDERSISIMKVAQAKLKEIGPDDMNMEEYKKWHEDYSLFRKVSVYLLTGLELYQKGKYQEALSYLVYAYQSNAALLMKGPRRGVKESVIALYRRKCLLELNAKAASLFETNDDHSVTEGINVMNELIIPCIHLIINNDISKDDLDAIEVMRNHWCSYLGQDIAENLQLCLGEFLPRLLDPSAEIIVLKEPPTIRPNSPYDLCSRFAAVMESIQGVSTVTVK
On to `O=C(CSc1nnc(-c2ccc3c(c2)OCO3)n1-c1ccccc1)OCC(=O)c1ccccc1`, for which the inhibition is 14.9%.

For the molecule `Cc1[nH]c(C(=O)N2CCCC(C(=O)NCc3cccnc3)C2)c(C)c1C` (stereo unspecified), the inhibition is -6.57%.

For `Cc1ccc(CNC(=O)CCCn2c(=O)c3sccc3n(CC(=O)OCc3ccccc3)c2=O)cc1`, the inhibition was 45.6% (active).

With `O=C(CCc1csc(NC(=O)c2ccc(=O)[nH]c2)n1)NCCc1c[nH]c2ccccc12`, the inhibition is -13.5%.

Regarding `CN1CCN(c2ncc3c(=O)n(CC4CCCO4)ccc3n2)CC1` (stereo unspecified), the inhibition was -10.1%.

Take `Cc1cccc(NC(=O)Nc2ccc3c(c2)N(S(=O)(=O)c2ccccc2)CC3)c1C`: the inhibition is -0.657%.

For `COc1ccc(CNC(=O)[C@H](CCSC)NC(=O)[C@@H]2Cc3c([nH]c4ccccc34)C3c4ccccc4C(=O)N32)cc1` (stereo partly specified), the inhibition was -15%.

In the case of `Cc1cc(C(=O)CSc2nnc(-c3ccc(F)cc3)n2C)c(C)n1C`, the inhibition is -21.9%.

For `Cc1nc2ccccc2c(=O)n1CC(=O)N1CCCc2ccccc21`, the inhibition is 6.83%.

For `Cc1cc(F)ccc1NC(=O)Cc1n[nH]c(Cc2ccccc2)n1`, the inhibition is -17.7%.

Regarding `Cc1ccc(-n2cc(-c3noc(C(=O)Nc4ccc(F)cc4C)n3)nn2)cc1`, the inhibition is 13.4%.

In the case of `COc1ccc(NC(=O)CCC(=O)c2ccc3c(c2)OCCO3)cc1S(=O)(=O)Nc1ccc(Cl)cc1`, the inhibition is 16.3%.

Turning to `COc1cc(O)sc1C=Nc1ccc(Oc2ccccc2)cc1`, the inhibition is 40.7% (active).

Consider `CC(=O)Nc1cccnc1-c1ccc(C(=O)Nc2ccc(C)c(C)c2)cc1`, for which the inhibition was 37.1% (active).

As to `Cc1cc(C)n(CC2CCCCN2CC(=O)NC2(C#N)CCCC2)n1` (stereo unspecified), the inhibition is 0.626%.

`CCc1ccc(NC(=O)CSc2nnc(-c3cnccn3)n2Cc2ccco2)cc1`: the inhibition was -5.3%.

Turning to `CC(C)NC(=O)c1nc(Cn2c(C(F)F)nc3ccccc32)no1`, the inhibition is 5.94%.

In the case of `Clc1ccc(C[n+]2cc(-c3ccc(Cl)cc3)n3c2CCC3)cc1`, the inhibition was 54.6% (active).

With `COc1cccc(-c2noc(CN3CCCC3c3cc(OC)ccc3OC)n2)c1` (stereo unspecified), the inhibition is -19.5%.

For `O=C1NC2(CCCc3ccccc32)C(=O)N1Cc1csc(-c2ccc(Cl)cc2)n1` (stereo unspecified), the inhibition is 2.68%.

`O=C(NC1CCCC1)c1ccccc1N1C(=O)[C@@H]2Cc3c([nH]c4ccccc34)C(c3ccc(F)cc3)N2C1=O` (stereo partly specified): the inhibition was -2.2%.

Regarding `CC(C)(C)C(=O)Nc1ccc(SCc2nnc(-c3ccccc3)o2)cc1`, the inhibition was 64% (active).

For `O=C1COc2ccccc2N1Cc1noc(-c2ccccc2)n1`, the inhibition is 72.3% (active).

On to `CCOc1ccc2[nH]c3c(=O)n(Cc4cccnc4)cnc3c2c1`, for which the inhibition was 13.7%.

Consider `O=C(CN1CCC2(CC=CCN(CCc3ccccc3)C2=O)CC1)Nc1ccc(F)cc1`, for which the inhibition is -25.4%.

For the molecule `O=C(Nc1cccc(S(=O)(=O)N2CCCCCC2)c1)c1ccc(N2CCOCC2)c([N+](=O)[O-])c1`, the inhibition was 35.6% (active).

Consider `Cc1ccc(NC(=O)CSc2nnc(-c3cnccn3)n2Cc2ccco2)cc1C`, for which the inhibition was -1.17%.

For the molecule `CN(Cc1cccnc1Oc1ccccc1)C(=O)c1cnccn1`, the inhibition was -1.11%.

In the case of `Cc1ccc(C)c(CSc2nc(-c3ccco3)nc3c2c(=O)n(C)c(=O)n3C)c1`, the inhibition is -10.3%.

In the case of `COC(=O)COc1cccc2c(=O)n(CC(=O)N3CCc4ccccc43)ccc12`, the inhibition is 36% (active).

`Cc1ccc(-c2nnc(CCC(=O)O)o2)cc1`: the inhibition was -0.555%.

On to `Cc1ccc(C(=O)Nc2nc3c(s2)CCC3C(=O)NCc2ccncc2)cc1` (stereo unspecified), for which the inhibition is 37.1% (active).

For `Cc1oc(-c2cccc(Cl)c2)nc1Cn1c(=O)n(C(C)C)c(=O)c2ccccc21`, the inhibition was -19%.

For the molecule `CN1CCCN(C(=O)C2CCCCC2)CC1`, the inhibition was -7.1%.

Consider `Cc1cccc(OCc2nnc(C3(c4ccc(F)cc4)CCOCC3)o2)c1`, for which the inhibition is 13.2%.

For `COc1ccccc1N1C(=O)c2ccccc2N2C(=O)c3ccccc3C12` (stereo unspecified), the inhibition is 6.01%.

Regarding `Cc1c(-c2noc(-c3cccc(N(C)C)c3)n2)nnn1Cc1cccc(F)c1`, the inhibition was -4.14%.

Consider `Cc1cc(C)c(-c2nnc(NC(=O)c3ccc(-c4ccccc4)cc3)s2)c(C)c1`, for which the inhibition was -5.98%.

`O[C@@H]1C[C@H]2CN(Cc3ccc(F)cc3)[C@H](Cc3ccccc3)CN2C1`: the inhibition is 2.96%.

`C=C(CCC(C(=O)O)[C@H]1[C@H](O)C[C@@]2(C)C3=C(CC[C@]12C)[C@@]1(C)CC[C@H](OC(C)=O)C(C)(C)[C@@H]1CC3)C(C)C` (stereo partly specified): the inhibition was 3.27%.

With `CN1CCc2onc(-c3cccc(CN)c3)c2C1=O`, the inhibition was 11.5%.

In the case of `Cc1ccc(CCNCc2c(C(=O)O)n(C)c3ccccc23)cc1`, the inhibition was -5.83%.

As to `O=C(Cn1c(=O)n(Cc2ccc3c(c2)OCO3)c(=O)c2ccccc21)NCc1ccco1`, the inhibition was 26.3%.

As to `COC(=O)c1ccc(C2Oc3ccccc3CN2c2ccccc2Cl)cc1` (stereo unspecified), the inhibition is 34.3% (active).

As for `CCOC(=O)c1cnn(-c2ccc(C(=O)Nc3ccc(C(C)=O)cc3)cn2)c1N`, the inhibition is -5.3%.

For `CC1(C(=O)NC2CCCCCC2)Cn2c(nc3ccccc32)C(=O)N1CCc1ccccc1` (stereo unspecified), the inhibition is -1.29%.

Turning to `O=C(CCc1nnc2ccc(N3CCOCC3)nn12)N1CCC(Cc2ccccc2)CC1`, the inhibition is 3.03%.

As for `Nn1c(SCC(=O)Nc2ccccc2F)nnc1-c1n[nH]c2c1CCC2`, the inhibition was -7.92%.

Take `Cc1c(C(=O)NC2CCCCC2)oc2ccccc12`: the inhibition is 3.81%.

`CCCCCCCCCCC(C)C1CC(=O)NC(C(C)O)C(=O)NC(C)C(=O)NC(C)C(=O)NC(CCC(N)=O)C(=O)NC(Cc2ccc(O)cc2)C(=O)NC(C(C)CC)C(=O)O1` (stereo unspecified): the inhibition was -4.03%.

Turning to `Clc1ccc(C2NC3=NCN(Cc4ccco4)CN3c3nc4ccccc4n32)cc1` (stereo unspecified), the inhibition is 32.7% (active).

In the case of `O=C(c1ccccc1F)N1CCCC1c1nccnc1-c1ncc[nH]1` (stereo unspecified), the inhibition was 8.72%.

`COc1ccc(NS(=O)(=O)c2cc(NC(=O)/C=C/c3cccc(OC)c3)ccc2OC)cc1`: the inhibition is 19.1%.

`O=c1c2[nH]c3ccc(Cl)cc3c2ncn1Cc1cccnc1`: the inhibition was -8.15%.

Consider `O=C(CC1CCCC1)N1CCCC(n2c(=O)[nH]c3cncnc32)C1` (stereo unspecified), for which the inhibition is -14.3%.

In the case of `Cc1ccc(Cn2c(C(=O)O)c(CNC(C)CCc3ccccc3)c3ccccc32)cc1` (stereo unspecified), the inhibition was 32.3% (active).

Consider `Cc1cccc(NC(=O)c2cnn3c2NC2=C(C(=O)CCC2)C3c2ccccc2)c1` (stereo unspecified), for which the inhibition was -27.3%.

Take `C=C1CCC2[C@](C)(CCC[C@]2(C)C(=O)OC)[C@H]1CCc1ccoc1C[N+](C)(C)Cc1ccccc1` (stereo partly specified): the inhibition was 50.6% (active).

As to `O=C(Cc1cccc2ccccc12)Nc1nc2ccc(F)cc2s1`, the inhibition is 55.7% (active).

In the case of `COc1cc(-c2nnc(SCC(=O)Nc3ccc(Br)cc3)n2CCc2ccccc2)cc(OC)c1OC`, the inhibition is -5.36%.

Turning to `COc1ccc(NC(=O)c2cc(=O)[nH]c3ccccc23)cc1S(=O)(=O)N1CCOCC1`, the inhibition is -0.445%.

Consider `Cc1nc(SCC#N)c2oc3ccccc3c2n1`, for which the inhibition is -1.32%.

With `Cc1noc(CNC(=O)c2cc(-c3ccco3)on2)n1`, the inhibition is -29.2%.

In the case of `O=C(NCCc1ccccc1)c1ccc2c(=O)n(Cc3ccco3)c(=O)n(Cc3cccc([N+](=O)[O-])c3)c2c1`, the inhibition was 73.4% (active).

Consider `COc1ccc(NC(=O)c2sc(N3CCOCC3)nc2-c2ccccc2)c(OC)c1`, for which the inhibition is 15.1%.

For the molecule `CCCCn1c(=O)c(CCC(=O)OCC(=O)Nc2ccc(C)c(Cl)c2)nc2ccccc21`, the inhibition is -33.9%.

On to `O=C(NCc1ccccc1)c1noc2c1CCc1sccc1-2`, for which the inhibition was 0.0745%.

For `O=C1CO[C@H]2CN(Cc3ncc[nH]3)C[C@H]2N1c1ccccc1`, the inhibition was 19.7%.

On to `O=C(NCCc1ccc(O)cc1)c1cc(Br)ccc1-n1cnnn1`, for which the inhibition is 8.86%.

`CC(C)(C)C(=O)OCc1noc(-c2ccccc2)n1`: the inhibition is 7.9%.

Turning to `CCCC(=O)Nc1nc2ccc(CCC(=O)NCc3ccc(F)cc3)cc2s1`, the inhibition was -4.54%.

In the case of `CCN1C(=O)CCc2cc(NC(=O)Cc3ccc(OC)c(Cl)c3)ccc21`, the inhibition is 2.71%.

With `CC1CCCCN1CC(=O)N1CCc2cc(S(N)(=O)=O)ccc21` (stereo unspecified), the inhibition was -35.3%.

With `Cc1cc(-c2cc(N)n(-c3ccccc3)n2)c(C)n1-c1cccc(C(F)(F)F)c1`, the inhibition was 3.89%.

For the molecule `CSc1ncccc1C(=O)OCc1ccc(Br)cc1`, the inhibition was 76.8% (active).

On to `COc1ccc(C)cc1NC(=O)Cn1c(=O)nc(N(C)c2ccccc2)c2ccccc21`, for which the inhibition is 20.4%.

As to `COC(=O)c1ccc(C2c3[nH]c4ccccc4c3C[C@H]3C(=O)N(CC4CCCO4)CC(=O)N23)cc1` (stereo partly specified), the inhibition is -2.7%.

`Cc1c(-c2nn3c(-c4ccco4)nnc3s2)cccc1[N+](=O)[O-]`: the inhibition was 33.6% (active).

Turning to `Brc1ccc2[nH]c3c(NCCCN4CCOCC4)ncnc3c2c1`, the inhibition was -18.8%.

Take `Cc1cc(N)nc2c1c(C)nn2-c1ncc(C(F)(F)F)cc1Cl`: the inhibition was -20.8%.

`COc1ccccc1NC(=O)CCC(=O)N1CCSc2ccccc21`: the inhibition is -4.12%.

Turning to `O=C(c1cc2c(=O)n3ccccc3nc2n1Cc1ccccc1)N1CCN(c2ccccc2)CC1`, the inhibition is -0.309%.

`COc1cc(-c2nc3sc4c(c3c(=O)[nH]2)CCC(C)C4)ccc1OCc1ccc(C)cc1` (stereo unspecified): the inhibition is 13.3%.

For `Cc1cc(C)n2c(SCC(=O)Nc3cc(C(C)(C)C)nn3-c3ccccc3)nnc2n1`, the inhibition is 6.69%.

Turning to `Fc1cccc(Nc2nc(-c3ccncc3)nc3c2CCC3)c1`, the inhibition was 5.32%.

For `Cc1ccc(C)c(NC(=O)c2cn(C)cc3c(=O)n(-c4ccccc4)nc2-3)c1`, the inhibition is 2.87%.

Take `CCCCNC(=O)Cc1csc(COc2ccc(C)cc2)n1`: the inhibition was 2.41%.

Consider `CN(C)c1cccc(NC(=O)N2CC[C@@H]3[C@H]2C(=O)N(C)[C@@H](Cc2ccccc2)C(=O)N3C)c1`, for which the inhibition was -0.0135%.

As to `CCOc1ccccc1-c1nc(-c2nnn(Cc3ccccc3)c2C)no1`, the inhibition is 41.4% (active).

On to `CN(C)c1cccc(C2CN(C(=O)c3ccc4n[nH]nc4c3)CCO2)n1` (stereo unspecified), for which the inhibition was 8.99%.

As for `CC1(C)CC(=O)C2=C(C1)Nc1ccccc1NC2c1ccccc1O` (stereo unspecified), the inhibition is 4.62%.

By inhibition is commonly meant the relative decrease from the control value, in per cent.
